# Measured values as given in PubChem BioAssay (NCATS).
# Records with an inconclusive call do not appear. A call without a number means that no potency is given here. Calls of active or inactive are those of the source. Calls come from the whole dose curve; as a rule, active = well fitted cell-killing curve with a large enough effect; inconclusive = small, poorly fitted or top-dose-only effect; inactive = flat fitted curve, though single readings scatter.
# Experiment: Cell Viability - LYMP2-011 (AID 969); note: nearly all actives have a fitted effect of over 60% in size
# Conditions: LYMP2-011 lymphoblastoid cells viability; series mostly up to 92.2 µM
# Text: NIH Chemical Genomics Center [NCGC]
# NIH Molecular Libraries Screening Centers Network [MLSCN]
# National Institutes of Environmental Health Sciences [NIEHS]
# National Toxicology Program [NTP]
# We have developed a 1536-well cell-based assay for quantitative high throughput screening (qHTS) against a number of cell lines to determine in vitro cytotoxicity of small molecules. This particular assay uses a human lymphoblastoid cell line (LYMP2-011) purchased from Coriell Institute for Medical Research.
# NCGC Assay Protocol Summary:
# The CellTiter-Glo luminescent cell viability assay (Promega) is a homogeneous method to measure the number of viable cells in culture. The end point readout of this assay is based on quantitation of intracellular ATP, an indicator of metabolic activity, using the luciferase reaction. Luciferase catalyzes the oxidation of beetle Luciferin to oxyluciferin and light in the presence of ATP. The luminescent signal is proportional to amount of ATP present.
# Using the CellTiter-Glo luminescent cell viability assay, the amount of cellular ATP was measured in the lymphoblastoid cell line with complete culture medium following compound treatment for 24 hours. The assay was performed in opaque white Kalypsys 1536-well plates. In the screen, tetraoctylammonium bromide was used as positive control. Library compounds were measured for their ability to cause acute toxicity in the cell line, as reflected by a decrease in intracellular ATP levels, in a concentration-dependent manner. […] AC50 values were determined from concentration-response data modeled with the standard Hill equation.
# qHTS protocol for CellTiter Glo lymphoblastoid cellular assay
# [Step] [Parameter] [Value] [Description]
# 1. Reagent; 5 uL; 2500 lymphoblastoid cells/well
# 2. Time; 5 hr; 37 C incubation
# 4. Controls; 23 nL; Tetraoctylammonium bromide 6.4pM to 92 uM
# 5. Time; 24 hr; 37 C incubation
# 6. Reagent; 5 uL; CellTiter Glo reagent
# 7. Time; 30 min; Room Temperature
# 8. Detection; Luminescence; Viewlux plate reader
# Keywords: cell viability, cytotoxicity, lymphoblastoid cell line, luminescence, NTPHTS, NTPHTS_NCGC, NIEHS, DSSTox, MLSMR, MLSCN, NIH Roadmap, qHTS, NCGC
# Potency is the fitted concentration of half-maximal effect.
row,SMILES,Potency
1,ClCCOCOCCCl,inactive
2,CC(C#N)CCC#N (stereo not given),inactive
3,CC(=O)[O-].CC(=O)[O-].CC(=O)[O-].[Cr+3],inactive
4,O=[N+]([O-])CCO,inactive
5,CC(Cl)(Cl)Cl,inactive
6,CCCCC(=O)Cl,inactive
7,CC(C)[C@]12CC(=O)[C@H](C)[C@H]1C2,inactive
8,S=C1NCCN1,inactive
9,O=[N+]([O-])c1cc(Cl)c(Cl)c(Cl)c1,inactive
10,OCCOCCO,inactive
11,CC(C)(Cl)Cl,inactive
12,CN(C)C(=O)Nc1ccc(Cl)cc1,inactive
13,C=COC(C)=O,inactive
14,CC(=O)NNc1ccccc1,inactive
15,Nn1cnnc1,inactive
16,O=C(O)CCl,inactive
17,Clc1cccc2ccccc12,inactive
18,O=Cc1ccc2c(c1)OCO2,inactive
19,C=CC(=O)OCC(C)C,inactive
20,CC(C)Br,inactive

row,SMILES,Potency
1,O=C(O)CBr,inactive
2,Nc1cccc(Cl)c1,inactive
3,C=CC=O,inactive
4,C[N+](=O)[O-],inactive
5,Nc1ccc(-c2ccccc2)cc1,inactive
6,Cc1ccc(N)cc1N,inactive
7,CCC#N,inactive
8,ClC(Br)Br,inactive
9,N#C/C=C/C#N,39.8 µM (active)
10,[O-][Cl+]O,inactive
11,O=C(O)C(Br)CBr (stereo not given),inactive
12,COC(=O)Nc1nc2ccccc2[nH]1,inactive
13,Oc1cccc(Cl)c1,inactive
14,CCN(CC)N=O,inactive
15,Clc1ccc(C(Cl)(Cl)Cl)c(Cl)c1,inactive
16,CCCCC#N,inactive
17,C/C=C/C=O,inactive
18,Clc1cccc(Cl)c1Cl,inactive
19,Nc1ccc(-c2ccc(N)cc2)cc1,inactive
20,ClCc1ccccn1,inactive
